Luminescence data for ten compounds are collected here from PubChem BioAssay AID547 (Emory University Molecular Libraries Screening Center, 2006).

Among all 1,300 compounds or so, about 10 (0.8%) were called active. Only a selection was taken, and actives are over-represented in it overall. Values without a mark were called inactive. The rule behind the calls is not given here.

The test concerns the target Chaperone protein DnaK (Escherichia coli (strain K12)) (UniProt P0A6Y8). Description: blockers of bacterial DnaK function – luminescence, E. coli K12, primary screen (AID 547).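 Note: tested at 10 µM.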 Conditions: DnaK chaperone assay, luminescence read-out; hits give low values.
As for `CN(N=O)c1cc(O)ccc1O`, the luminescence was 2.3e+06 cps.

For `CN(N=O)c1ccc(O)c(O)c1`, the luminescence is 951000 cps (active). For `NC(Cc1ccc(N(CCCl)CCCl)cc1)C(=O)O` (stereo not given) the value was 2.5e+06 cps. For `N[C@@H](CCl)C(=O)O` the value was 2.4e+06 cps. For `NC(Cc1cc(O)c(O)cc1O)C(=O)O` (stereo not given) the value was 1.2e+06 cps (active); for `CCN(CCCl)Cc1ccccc1Br`, 2.7e+06 cps; for `C[N+](C)(C)CC(=O)O`, 2.7e+06 cps. Regarding `CCCN(CCC)CCc1ccc(O)c(O)c1`, the luminescence was 2.6e+06 cps. To `Oc1ccc2c3c1O[C@H]1c4[nH]c5ccccc5c4C[C@@]4(O)C(C2)N(CC2CC2)CCC314` (stereo not given in full) belongs 2.5e+06 cps; to `C[C@]12CC[C@H]3[C@@H](CCC4C[C@H](O)CC[C@@]43C)[C@@H]1CC[C@@H]2O` (stereo not given in full), 2.6e+06 cps.
